Measurements as given in the supplement of paper PMC6607015.
Where a name gives a salt, the structure may show the parent alone.

Tested on: A431
Experiment: filipin (cholesterol) integrated intensity within LBPA endosomes, Z-score; higher = more cholesterol in LBPA endosomes
Conditions: compound concentration in added solution (µM; 5 µl added to 20 µl cells): 10; 18 h
In short: (§1)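 HeLa MZ or A431 cells (3,500/well in 20 µl) were seeded onto 5 µl of 10 µM compound solution in duplicate 384-well imaging plates, incubated 18 h, then fixed in 4% PFA. Cells were stained with 6C4 anti-LBPA antibody, filipin, propidium iodide and CellTracker green, and four 20× images were taken per well. MetaXpress segmentation gave per-cell integrated LBPA or filipin intensity, either whole-cell or within LBPA endosomes. Values are Z-scores normalised in AcuityXpress.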

| Structure (SMILES) | filipin (z-score) |
| --- | --- |
| CCOc1cc(CC(=O)N[C@@H](CC(C)C)c2ccccc2N2CCCCC2)ccc1C(=O)O [Repaglinide] | -0.42 |
| Cc1cn[nH]c1 [Fomepizole] | -0.557 |
| CNCC[C@@H](Oc1ccccc1C)c1ccccc1 [Tomoxetine hydrochloride] | -0.072 |
| O=C(Nc1cccc2c(=O)cc(-c3nnn[nH]3)oc12)c1ccc(OCCCCc2ccccc2)cc1 [Pranlukast] | -0.501 |
| N#CC(c1ccc(Cl)cc1)c1c(Cl)cc(-n2ncc(=O)[nH]c2=O)cc1Cl (stereo not given) [Diclazuril] | -0.215 |
| CCCCC1C(=O)N(c2ccccc2)N(c2ccccc2)C1=O [Phenylbutazone] | -0.314 |
| CCN1CCCC1CNC(=O)c1cc(S(=O)(=O)CC)c(N)cc1OC (stereo not given) [Amisulpride] | -0.543 |
| CNC(C)CCC=C(C)C (stereo not given) [Isometheptene mucate] | -0.458 |
| CC(=O)Oc1cc(C(C)C)c(OCCN(C)C)cc1C [Moxisylyte hydrochoride] | -0.482 |
| CN1CCC[C@@H]1CCO[C@](C)(c1ccccc1)c1ccc(Cl)cc1 [Clemastine fumarate] | 2.73 |
| Cc1nc2ccccn2c(=O)c1CCN1CCC(C(=O)c2ccc(F)cc2)CC1 [Pirenperone] | 1.54 |
| NS(=O)(=O)c1cc(C2(O)NC(=O)c3ccccc32)ccc1Cl (stereo not given) [Chlorthalidone] | -0.516 |
| CC(=O)NS(=O)(=O)c1ccc(N)cc1 [Sulfacetamide sodic hydrate] | -0.475 |
| NS(=O)(=O)c1cc(C(=O)O)c(NCc2ccco2)cc1Cl [Furosemide] | -0.572 |
| NNc1nncc2ccccc12 [Hydralazine hydrochloride] | -0.474 |
| CNC[C@H](O)[C@@H](O)[C@H](O)[C@H](O)CO [Meglumine] | -0.555 |
| CCCc1cc(C(N)=S)ccn1 [Prothionamide] | -0.301 |
| CC(=O)Nc1ccc(OCC(O)CNC(C)C)cc1 (stereo not given) [Practolol] | -0.573 |
| NCCc1ccc(O)c(O)c1 [Dopamine hydrochloride] | -0.377 |
| C#C[C@]1(O)CC[C@H]2[C@@H]3CCC4=Cc5oncc5C[C@]4(C)[C@H]3CC[C@@]21C [Danazol] | -0.449 |

| Structure (SMILES) | filipin (z-score) |
| --- | --- |
| CC(=O)O[C@H]1C[C@@H]2CC[C@@H]3[C@H](CC[C@@]4(C)[C@H]3C[C@H]([N+]3(C)CCCCC3)[C@@H]4OC(C)=O)[C@@]2(C)C[C@@H]1N1CCCCC1 [Vecuronium bromide] | -0.445 |
| CCOc1nc2cccc(C(=O)O)c2n1Cc1ccc(-c2ccccc2-c2nnn[nH]2)cc1 [Candesartan] | -0.389 |
| O=C(CCNNC(=O)c1ccncc1)NCc1ccccc1 [Nialamide] | -0.403 |
| NC(Cc1cc(I)c(Oc2cc(I)c(O)c(I)c2)c(I)c1)C(=O)O (stereo not given) [Thyroxine (L)] | -0.586 |
| Nc1ccc(/N=N/c2ccccc2)c(N)n1 [Phenazopyridine hydrochloride] | -0.32 |
| CC(=O)CC(c1ccccc1)c1c(O)c2ccccc2oc1=O (stereo not given) [Warfarin] | -0.461 |
| O=C1CCc2cc(OCCCCc3nnnn3C3CCCCC3)ccc2N1 [Cilostazol] | -0.49 |
| NC(=O)N1c2ccccc2CC(=O)c2ccccc21 [Oxcarbazepine] | -0.582 |
| Cc1c(Nc2ncccc2C(=O)O)cccc1C(F)(F)F [Flunixin meglumine] | -0.459 |
| CCn1cc(C(=O)O)c(=O)c2cnc(N3CCCC3)nc21 [Piromidic acid] | -0.374 |
| CNC1(C)C2CCC(C2)C1(C)C (stereo not given) [Mecamylamine hydrochloride] | -0.495 |
| CN(Cc1ccc(C(C)(C)C)cc1)Cc1cccc2ccccc12 [Butenafine Hydrochloride] | -0.512 |
| CC[N+](C)(CC)CCC[n+]1c(-c2ccccc2)c2cc(N)ccc2c2ccc(N)cc21 [Propidium iodide] | -0.56 |
| CC#C[C@]1(O)CC[C@H]2[C@@H]3CCC4=CC(=O)CCC4=C3[C@@H](c3ccc(N(C)C)cc3)C[C@@]21C [Mifepristone] | -0.386 |
| C[C@]12CCC(=O)C=C1CC[C@@H]1[C@@H]2[C@@H](O)C[C@@]2(C)[C@H]1CC[C@]2(O)C(=O)CO [Hydrocortisone base] | -0.327 |
| CC[N+](CC)(CC)CCOc1cccc(OCC[N+](CC)(CC)CC)c1OCC[N+](CC)(CC)CC [Gallamine triethiodide] | -0.526 |
| O=C(NC(Cc1cc(=O)[nH]c2ccccc12)C(=O)O)c1ccc(Cl)cc1 (stereo not given) [Rebamipide] | -0.423 |
| OC(CCN1CCCCC1)(c1ccccc1)C1CCCCC1 (stereo not given) [Trihexyphenidyl-D,L Hydrochloride] | 0.357 |
| Nc1ccn([C@@H]2CS[C@H](CO)O2)c(=O)n1 [Lamivudine] | -0.498 |
| COc1ccccc1OCC(O)CN1CCN(CC(=O)Nc2c(C)cccc2C)CC1 (stereo not given) [Ranolazine] | -0.352 |

Tested on: HeLa MZ
Experiment: as above
Conditions: compound concentration in added solution (µM; 5 µl added to 20 µl cells): 10; 18 h
In short: as §1

| Structure (SMILES) | filipin (z-score) |
| --- | --- |
| CCOc1cc(CC(=O)N[C@@H](CC(C)C)c2ccccc2N2CCCCC2)ccc1C(=O)O [Repaglinide] | -0.591 |
| Cc1cn[nH]c1 [Fomepizole] | -0.633 |
| CNCC[C@@H](Oc1ccccc1C)c1ccccc1 [Tomoxetine hydrochloride] | -0.0592 |
| O=C(Nc1cccc2c(=O)cc(-c3nnn[nH]3)oc12)c1ccc(OCCCCc2ccccc2)cc1 [Pranlukast] | -0.637 |
| N#CC(c1ccc(Cl)cc1)c1c(Cl)cc(-n2ncc(=O)[nH]c2=O)cc1Cl (stereo not given) [Diclazuril] | -0.204 |
| CCCCC1C(=O)N(c2ccccc2)N(c2ccccc2)C1=O [Phenylbutazone] | -0.301 |
| CCN1CCCC1CNC(=O)c1cc(S(=O)(=O)CC)c(N)cc1OC (stereo not given) [Amisulpride] | -0.453 |
| CNC(C)CCC=C(C)C (stereo not given) [Isometheptene mucate] | -0.578 |
| CC(=O)Oc1cc(C(C)C)c(OCCN(C)C)cc1C [Moxisylyte hydrochoride] | -0.452 |
| CN1CCC[C@@H]1CCO[C@](C)(c1ccccc1)c1ccc(Cl)cc1 [Clemastine fumarate] | 1.84 |
| Cc1nc2ccccn2c(=O)c1CCN1CCC(C(=O)c2ccc(F)cc2)CC1 [Pirenperone] | 2.01 |
| NS(=O)(=O)c1cc(C2(O)NC(=O)c3ccccc32)ccc1Cl (stereo not given) [Chlorthalidone] | -0.608 |
| CC(=O)NS(=O)(=O)c1ccc(N)cc1 [Sulfacetamide sodic hydrate] | -0.628 |
| NS(=O)(=O)c1cc(C(=O)O)c(NCc2ccco2)cc1Cl [Furosemide] | -0.492 |
| NNc1nncc2ccccc12 [Hydralazine hydrochloride] | -0.461 |
| CNC[C@H](O)[C@@H](O)[C@H](O)[C@H](O)CO [Meglumine] | -0.582 |
| CCCc1cc(C(N)=S)ccn1 [Prothionamide] | -0.377 |
| CC(=O)Nc1ccc(OCC(O)CNC(C)C)cc1 (stereo not given) [Practolol] | -0.506 |
| NCCc1ccc(O)c(O)c1 [Dopamine hydrochloride] | -0.485 |
| C#C[C@]1(O)CC[C@H]2[C@@H]3CCC4=Cc5oncc5C[C@]4(C)[C@H]3CC[C@@]21C [Danazol] | -0.556 |

| Structure (SMILES) | filipin (z-score) |
| --- | --- |
| CC(=O)O[C@H]1C[C@@H]2CC[C@@H]3[C@H](CC[C@@]4(C)[C@H]3C[C@H]([N+]3(C)CCCCC3)[C@@H]4OC(C)=O)[C@@]2(C)C[C@@H]1N1CCCCC1 [Vecuronium bromide] | -0.215 |
| CCOc1nc2cccc(C(=O)O)c2n1Cc1ccc(-c2ccccc2-c2nnn[nH]2)cc1 [Candesartan] | -0.218 |
| O=C(CCNNC(=O)c1ccncc1)NCc1ccccc1 [Nialamide] | -0.566 |
| NC(Cc1cc(I)c(Oc2cc(I)c(O)c(I)c2)c(I)c1)C(=O)O (stereo not given) [Thyroxine (L)] | -0.6 |
| Nc1ccc(/N=N/c2ccccc2)c(N)n1 [Phenazopyridine hydrochloride] | -0.502 |
| CC(=O)CC(c1ccccc1)c1c(O)c2ccccc2oc1=O (stereo not given) [Warfarin] | -0.372 |
| O=C1CCc2cc(OCCCCc3nnnn3C3CCCCC3)ccc2N1 [Cilostazol] | -0.5 |
| NC(=O)N1c2ccccc2CC(=O)c2ccccc21 [Oxcarbazepine] | -0.729 |
| Cc1c(Nc2ncccc2C(=O)O)cccc1C(F)(F)F [Flunixin meglumine] | -0.549 |
| CCn1cc(C(=O)O)c(=O)c2cnc(N3CCCC3)nc21 [Piromidic acid] | -0.418 |
| CNC1(C)C2CCC(C2)C1(C)C (stereo not given) [Mecamylamine hydrochloride] | -0.557 |
| CN(Cc1ccc(C(C)(C)C)cc1)Cc1cccc2ccccc12 [Butenafine Hydrochloride] | -0.793 |
| CC[N+](C)(CC)CCC[n+]1c(-c2ccccc2)c2cc(N)ccc2c2ccc(N)cc21 [Propidium iodide] | -0.527 |
| CC#C[C@]1(O)CC[C@H]2[C@@H]3CCC4=CC(=O)CCC4=C3[C@@H](c3ccc(N(C)C)cc3)C[C@@]21C [Mifepristone] | -0.393 |
| C[C@]12CCC(=O)C=C1CC[C@@H]1[C@@H]2[C@@H](O)C[C@@]2(C)[C@H]1CC[C@]2(O)C(=O)CO [Hydrocortisone base] | -0.44 |
| CC[N+](CC)(CC)CCOc1cccc(OCC[N+](CC)(CC)CC)c1OCC[N+](CC)(CC)CC [Gallamine triethiodide] | -0.576 |
| O=C(NC(Cc1cc(=O)[nH]c2ccccc12)C(=O)O)c1ccc(Cl)cc1 (stereo not given) [Rebamipide] | -0.367 |
| OC(CCN1CCCCC1)(c1ccccc1)C1CCCCC1 (stereo not given) [Trihexyphenidyl-D,L Hydrochloride] | 0.149 |
| Nc1ccn([C@@H]2CS[C@H](CO)O2)c(=O)n1 [Lamivudine] | -0.564 |
| COc1ccccc1OCC(O)CN1CCN(CC(=O)Nc2c(C)cccc2C)CC1 (stereo not given) [Ranolazine] | -0.221 |
